# Compound activity deposited in PubChem by The Scripps Research Institute Molecular Screening Center.
# ABHD5 PLIN5 PPI = inhibitors of human ABHD5-perilipin-5 interaction | inhibition, % at 4 µM | Q00G26+Q8WTS1 | hit rate 0.78% among 360,000 | Split G. princeps luciferase complementation, luminescence, 4 h;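 active = inhibition above the mean inhibition across every tested compound plus 3 SD, cut at about 22% in these data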;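 also: 0% = DMSO only wells and the 100% control is not disclosed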
# TLR9-MyD88 block = TLR9-MyD88 interaction inhibition | inhibition, % at 4.98 µM | hit rate 0.21% among 340,000 | CHO BLA complementation TLR9-MyD88, CCF4 FRET ratio | AID 504734;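 active = inhibition above the mean over all tested compounds plus 3 SD, cut at about 21% in these data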;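 also: 0% = DMSO only wells and 100% = clavulanate BLA inhibitor control wells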
# TLR4 MyD88 comp = TLR4-MyD88 interaction inhibition in cells. hit rate 0.18% among 200,000. inhibition, % at 8.4 µM. HeLa CL3-4 TLR4/MyD88 BLA complementation, FRET ratio; in the data active = inhibition above about 25%;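 also: 0% = vehicle and 100% = reference inhibitor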
# NOD2-RIPK2 inh = inhibitors of human NOD2-RIPK2 interaction; O43353; CHO BLA complementation NOD2-RIPK2, CCF4 ratio; inhibition, % at 4.98 µM; hit rate 0.38% among 360,000; in the data active = inhibition above about 21%;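 also: 0% = vehicle only and 100% = reference blocker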
# ABHD5-PLIN5 conf = confirmation of human ABHD5-PLIN5 interaction inhibitors | shares compounds with ABHD5 PLIN5 PPI | hit rate 67% among 2,200 | AID 651612 | biochemical ABHD5-PLIN5 interaction, luminescence | inhibition, % at 4 µM; in the data active = inhibition above about 23%;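 also: 0% = DMSO vehicle wells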
# HNF4 split-luc = active in HNF4 split-luciferase counter-screen for ABHD5-PLIN5 inhibitors; shares compounds with ABHD5 PLIN5 PPI; HNF4 dimerization, luminescence, biochemical; inhibition, % at 4 µM; hit rate 77% among 2,200; AID 651674;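 active = mean inhibition across replicate wells exceeding the computed hit threshold, cut at about 13% in these data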;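 also: light from luciferase halves that rejoin when HNF4 fusion proteins dimerize; 0% = DMSO only wells and the 100% control is not given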
# The depositor's hits bear a star; / = no result given. Only some compounds are listed: those with a hit (about 1.2% of all), similar ones and a draw of the others.
SMILES,ABHD5 PLIN5 PPI,TLR9-MyD88 block,TLR4 MyD88 comp,NOD2-RIPK2 inh,ABHD5-PLIN5 conf,HNF4 split-luc
CCOc1ccc(S(=O)(=O)N(CC(=O)NCc2cccnc2)c2ccc(F)cc2)cc1,40.1*,7.5,/,0.2,1.2,-5.1
O=C(C=Cc1ccccc1)c1ccc([N+](=O)[O-])cc1,67.2*,0.4,/,1.3,95.2*,90.9*
CCc1ccc(OCC(=O)Nc2ccc(S(=O)(=O)N3CCOCC3)cc2)cc1,-5.6,-8.2,/,7.1,/,/
COc1ccc(S(=O)(=O)N2CCC(C(=O)NCc3cccnc3)CC2)cc1Cl,-4.8,-4.6,/,1.9,/,/
O=C(c1ccco1)N1CCN(S(=O)(=O)c2ccc(Oc3ccccc3)cc2)CC1,49.6*,-4.8,0.3,5.6,8.3,17.6*
O=C(NCCCN1CCOCC1)c1sc2cc([N+](=O)[O-])ccc2c1Cl,23.6*,0.0,1.1,-10.0,5.1,66.4*
Cn1cnc([N+](=O)[O-])c1S(=O)(=O)Oc1ccccc1,62.2*,9.2,/,19.1,75.3*,95.2*
CC1(C(=O)Nc2cccc3cccnc23)CCN1Cc1ccc(-c2ccccc2)o1 (stereo not drawn),61.0*,/,/,-13.1,47.0*,72.8*
COC(=O)c1ccc2c(c1)C(=O)/C(=C/c1ccc(C)cc1)O2,-6.3,-7.1,4.9,-1.0,/,/
CC1CCCN(S(=O)(=O)c2ccc(NC(=O)C3CCN(C(=O)c4ccco4)CC3)cc2)C1 (stereo not drawn),24.1*,-1.4,/,-0.1,4.3,0.4
CC[n+]1c(/C=C2\Sc3ccccc3N2C)ccc2cccc(C)c21,24.0*,-4.3,15.0,16.2,23.3*,26.1*
COc1ccc(C(C(=O)NC2CCCCC2)n2c(=O)c(-c3ccco3)nc3ccccc32)cc1 (stereo not drawn),65.7*,/,/,-12.3,84.8*,30.0*
C=C1C(=O)[C@]23C[C@H]1CCC2[C@@]1(C)C(C[C@@H]3O)[C@](C)(C(=O)O)C[C@H](O)[C@@H]1O (stereo partly drawn),38.1*,/,/,-11.6,37.6*,82.6*
COc1ccccc1OCCn1c(SCC(=O)O)nc2ccccc21,13.4,0.6,/,-1.3,/,/
CCCC(C)(C)C(=O)N1CCC1(C)C(=O)NS(=O)(=O)c1ccc(Br)cc1 (stereo not drawn),3.6,/,/,1.1,/,/
CCOC(=O)c1ccc(N=c2sc(C(=O)OC)cc(=O)n2CCCN2CCOCC2)cc1,42.4*,0.1,-10.0,-5.5,45.3*,42.3*
O=c1c2c(-c3ccccc3)csc2nc2c3ccccc3c(NCCN3CCOCC3)nn12,23.4*,-2.2,6.2,3.1,10.8,5.2
Cc1ccc(-c2nnc(OCc3nc4ccccc4n3C)c3ccccc23)cc1,-0.9,-10.1,/,3.5,/,/
CCOC(=O)C(C(=O)OCC)C(Nc1ccc(Br)cc1)c1ccccc1 (stereo not drawn),25.9*,-7.0,-2.1,-4.4,10.7,52.2*
COc1ccc(C=CC(=O)c2ccc([N+](=O)[O-])cc2)cc1,16.0,-4.0,/,-12.4,/,/
COc1cccc(C(=O)Oc2cc3c4c(c2)C(C)=CC(C)(C)N4C(=O)C3=O)c1,32.8*,-31.7,-17.2,11.7,42.6*,45.8*
CCc1nc2c(OCc3cccc(OC)c3)cccn2c1N(C)C(=O)c1ccccc1F,3.7,/,/,2.3,/,/
COc1cc2c(cc1NC(=O)c1cccc(S(=O)(=O)N(C)C)c1)oc1ccccc12,5.8,-8.3,-4.0,-12.6,/,/
C#CCOCCOCCOCCNc1nc(N2CCN(C(=O)CCCCCCCCCCNC(=O)[C@@H]([C@H](C)O)n3cc(C)nn3)CC2)nc(N2CCN(C(=O)CCCCCCCCCCNC(=O)[C@@H]([C@H](C)O)n3cc(C)nn3)CC2)n1,39.9*,-2.4,/,-3.1,8.3,-12.6
O=C1C(Cl)=C(NCC2CCCO2)C(=O)N1c1cccc(Cl)c1Cl (stereo not drawn),-5.0,-0.2,5.5,4.5,/,/
SMILES,ABHD5 PLIN5 PPI,TLR9-MyD88 block,TLR4 MyD88 comp,NOD2-RIPK2 inh,ABHD5-PLIN5 conf,HNF4 split-luc
CCCn1c(CC)nc([N+](=O)[O-])c1S(=O)(=O)c1ccccc1,41.5*,-12.0,2.2,2.9,50.2*,54.1*
CCCCOc1ccc(S(=O)(=O)NC(=O)C2(C)CCN2C(=O)Cc2cccs2)cc1 (stereo not drawn),-1.9,/,/,-1.2,/,/
O=c1oc2ccc3ccccc3c2cc1-c1nnc(-c2ccccc2)o1,7.4,-2.7,-0.2,-2.2,/,/
CCc1ccccc1NC(=O)CN(C)Cc1c(O)ccc2ccccc12,23.7*,5.6,/,2.8,45.7*,87.5*
CCn1c(SCC(=O)N/N=C/C=C/c2ccco2)nnc1-c1ccc(OC)cc1,30.1*,3.7,-0.3,7.9,17.4,40.0*
CS(=O)(=O)N(CC(=O)Nc1ccccc1Br)Cc1ccccc1,-2.8,-5.3,/,1.1,/,/
Cc1cccc(/C=C2\Oc3cc(OS(C)(=O)=O)ccc3C2=O)c1,7.2,-8.4,5.0,-5.6,/,/
C=CC(=O)NC(C)(C)CCN1CCOCC1,-3.6,7.8,-2.5,0.0,/,/
COc1ccc(-n2c(=O)cc(N3CC(C)OC(C)C3)[nH]c2=O)cc1 (stereo not drawn),37.2*,-0.5,0.7,-17.9,1.2,-0.8
Cc1ccc(Nc2nc(N)nc(N)c2N=O)cc1Cl,1.6,/,/,3.2,/,/
Cc1nc2cc(NC(=O)c3ccc(S(=O)(=O)N(C)c4ccccc4)cc3)ccc2o1,1.3,0.3,/,-4.7,/,/
Nc1ncnc2c1ncn2[C@@H]1O[C@H](CNC(=O)[C@@H](N)CO)[C@@H](O)[C@H]1O,-6.2,-3.9,/,-4.0,/,/
COc1cc2ccc(=O)oc2cc1OCC(O)C(C)(C)O (stereo not drawn),-2.0,1.9,/,-17.8,/,/
CCC1CCCCN1CCCNC(=O)c1ccc2c(c1)N(Cc1ccc(F)cc1)C(=O)c1ccccc1S2=O (stereo not drawn),25.4*,-2.0,/,1.9,1.6,7.5
Cn1c(=O)c2[nH]c(N=NNc3ccccc3F)nc2n(C)c1=O,23.9*,-1.7,/,4.2,9.1,13.6*
CNCCCOc1ccc(C)cc1OC,56.7*,-2.6,-4.9,-11.2,1.9,-0.5
COc1ccccc1/C=C/C(=O)c1cc(Br)ccc1OC(=O)c1ccco1,65.8*,3.1,-9.0,13.1,94.2*,73.6*
COc1cc2c(cc1OC)C(=O)C(Br)CC2 (stereo not drawn),82.4*,-0.1,/,-4.0,5.4,15.6*
Cc1ccc(C(CC(=O)c2ccc(Cl)cc2)C(=O)O)cc1 (stereo not drawn),0.5,2.6,2.5,-11.0,/,/
Cc1ccc(-c2c[n+](CC(=O)Nc3nc(-c4ccc(F)cc4)cs3)c3n2CCC3)cc1,25.0*,2.2,-11.5,2.7,15.5,8.1
O=C(C=Cc1ccccc1Cl)c1ccccc1,36.7*,-2.1,/,-2.3,88.2*,70.9*
COc1cc(/C=C/c2[nH]c(=O)[nH]c(=O)c2[N+](=O)[O-])cc([N+](=O)[O-])c1O,33.2*,-4.2,/,-2.2,43.9*,32.7*
Cc1ccccc1N(C)C(=O)C1CCCN(c2ncnc3c2nc2n3CCCCC2)C1 (stereo not drawn),0.0,2.0,/,1.6,/,/
